Assay outcomes (PubChem)
G9a inh: blocks human histone lysine methyltransferase G9a | Q96KQ7 | G9a H3K9 monomethylation, AlphaScreen, 2 h | Potency, µM (doses to about 102 µM), actives largely listed as inhibitors | hit rate 8.8% among 350,000 | AID 504332; further: nearly all actives have a fitted effect of over 75% in size
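Enzyme 20 nM + cpd, 15 min RT; add b-H3K9 pep 500 nM / SAM 20 uM; 2 h RT; anti-H3K9me1 Ab 0.5 ug/mL + SA donor / anti-rabbit acceptor beads 20 ug/mL each, 10 min; AlphaScreen read.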
PLK1 PBD block: blocks phosphopeptide binding to human PLK1 polo-box domain. hit rate 2.8% among 360,000. Potency, µM, hits mostly inhibitors. Plk1 PBD binding of FITC phosphopeptide, fluorescence polarization. P53350; further: series mostly up to about 57 µM; nearly all actives have a fitted effect of over 65% in size
Target sequence (P53350 whole entry, looked up, the tested form may be a part): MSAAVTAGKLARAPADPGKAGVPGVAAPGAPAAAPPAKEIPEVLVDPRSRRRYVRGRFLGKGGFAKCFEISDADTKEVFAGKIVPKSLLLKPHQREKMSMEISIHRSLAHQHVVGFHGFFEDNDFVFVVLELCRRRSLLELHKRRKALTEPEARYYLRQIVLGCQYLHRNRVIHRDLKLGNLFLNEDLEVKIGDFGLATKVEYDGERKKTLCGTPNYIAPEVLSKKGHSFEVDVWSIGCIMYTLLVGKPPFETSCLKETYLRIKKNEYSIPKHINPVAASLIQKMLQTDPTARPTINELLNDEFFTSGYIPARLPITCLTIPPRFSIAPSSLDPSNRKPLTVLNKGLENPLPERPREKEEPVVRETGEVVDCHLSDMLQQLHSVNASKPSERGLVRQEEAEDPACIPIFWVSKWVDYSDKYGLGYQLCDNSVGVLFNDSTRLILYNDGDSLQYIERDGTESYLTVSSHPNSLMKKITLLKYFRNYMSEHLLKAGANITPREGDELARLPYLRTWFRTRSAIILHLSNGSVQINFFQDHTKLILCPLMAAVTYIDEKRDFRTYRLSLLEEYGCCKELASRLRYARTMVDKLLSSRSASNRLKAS
HP1b binding inh: blocks HP1-beta chromodomain binding to methylated histone tails. Potency, µM (doses to about 114 µM), actives largely listed as inhibitors. AlphaScreen HP1-beta / biotin-H3K9me3 peptide binding. hit rate 0.56% among 390,000. P83916. AID 540317; further: nearly all actives have a fitted effect of over 70% in size
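AlphaScreen: HP1-beta (50 nM) preformed 30 min with biotin-H3(1-18)K9me3 peptide (50 nM) in PBS pH 7.4, 0.01% Tween-20. Compound added for 30 min at RT, then streptavidin donor/nickel chelate acceptor beads (10 ug/mL) for 30 min.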
Sfp PPTase inh: inhibitors of Bacillus subtilis Sfp phosphopantetheinyl transferase; Potency, µM, usual class: inhibitors; hit rate 3.5% among 310,000; Q9F4F7; Biochemical Sfp PPTase activity, qHTS;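 further: the enzyme is Sfp with the accession as filed and its product quenches rhodamine fluorescence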
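Fluorescence-quenching assay: 15 nM Sfp-PPTase preincubated 15 min at room temperature with compound, then 5 uM rhodamine-CoA and 12.5 uM BHQ-2-labelled YbbR peptide added. Fluorescence (ex 525/em 598 nm) read at start and after 30 min; difference gives rate.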
JMJD2A Tudor: inhibitors of human JMJD2A Tudor domain; hit rate 4.4% among 390,000; AlphaScreen JMJD2A-Tudor / H3K4me3 peptide binding; Potency, µM (titrated, usually from 114 µM), most hits filed as inhibitors; O75164; further: nearly all actives have a fitted effect of over 50% in size
BAZ2B block: blocks human BAZ2B | Q9UIF8 | AlphaScreen BAZ2B-H3K14Ac peptide displacement | Potency, µM (series often up to 114 µM), actives largely listed as inhibitors | hit rate 4.4% among 360,000; further: nearly all actives have a fitted effect of over 60% in size
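Compounds, titrated to a top concentration of 110 uM, were incubated 30 min at room temperature with preformed BAZ2B/acetyl-K14 H3 peptide complex (50 nM each). Proximity signal was measured by AlphaScreen after 20 min with beads.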
Large screens that a line does not name were inactive. Most compounds without a hit are left out; they make up all but 12% or so of the library. The call rests on the fitted dose curve; in most records, active means well fitted curve in the direction sought with a large enough effect; inconclusive means small, poorly fitted or top-dose-only effect, or another doubt; inactive means no such curve, though single readings can be large; an effect the other way counts as inactive or inconclusive.

O=C(Cn1cnc([N+](=O)[O-])n1)N/N=C/c1ccccc1O	JMJD2A Tudor inconclusive, BAZ2B block 14µM
Cc1oc(-c2cccc(Cl)c2)nc1CS(=O)(=O)CC(=O)NC(C)CCc1ccccc1 (stereo unspecified)	none (no result: PLK1 PBD block, Sfp PPTase inh)
COc1ccc(OC)c(-c2csc(NC(=O)Cc3ccc(OC)c(OC)c3)n2)c1	G9a inh 50µM, JMJD2A Tudor inconclusive, BAZ2B block inconclusive
COc1ccc(-c2ccc(C(c3c(C)[nH][nH]c3=O)c3c(C)[nH][nH]c3=O)o2)c([N+](=O)[O-])c1	G9a inh 4µM, PLK1 PBD block 21µM, Sfp PPTase inh 20µM, JMJD2A Tudor inconclusive, BAZ2B block 40µM
O=C(CCSCc1cccc(Cl)c1)NCc1ccc(F)cc1Cl	none (no result: PLK1 PBD block, Sfp PPTase inh)
NC(N)=NCCC[C@H](N)C(=O)NCC(=O)N[C@@H](CC(=O)O)C(=O)N[C@@H](CO)C(=O)O	none (no result: G9a inh, PLK1 PBD block, HP1b binding inh, JMJD2A Tudor, BAZ2B block)
COc1ccc(S(=O)(=O)Nc2cc3c(cc2NCc2ccccc2)n(C)c(=O)n3C)cc1OC	G9a inh 13µM, JMJD2A Tudor inconclusive, BAZ2B block 50µM (no result: PLK1 PBD block, Sfp PPTase inh)
OCCOCCN1CCN(C(=S)Nc2ccccc2)CC1	G9a inh inconclusive, PLK1 PBD block inconclusive
Brc1ccccc1C1CC(c2ccccc2)=Nc2ccccc2N1 (stereo unspecified)	G9a inh inconclusive, JMJD2A Tudor 39.8µM, BAZ2B block inconclusive
COc1ccc(NC2CCCN(C(=O)c3ccc4[nH]c(C)c(C)c4c3)C2)cc1OC (stereo unspecified)	JMJD2A Tudor inconclusive, BAZ2B block 45µM (no result: G9a inh)
CN(C)c1ccc(N=Nc2nc3ccccc3n2C)cc1	G9a inh inconclusive, HP1b binding inh 14µM, JMJD2A Tudor 10µM, BAZ2B block 2.8µM
CSC1=NC2(CCN(C(=O)NC3CCCCC3)CC2)N=C1c1ccc(C)c(C)c1	none (no result: PLK1 PBD block, Sfp PPTase inh)
COc1ccccc1NC(=O)C1=C(C)Nc2ncnn2C1c1ccccn1 (stereo unspecified)	none (no result: PLK1 PBD block, Sfp PPTase inh)
CCc1c(C(=O)N2CCN(c3ccccc3F)CC2)[nH]c(C)c1C(C)=O	BAZ2B block inconclusive
O=C1CCCC(O)=C1N=Nc1ccc(C(=O)O)cc1	G9a inh 8.9µM, PLK1 PBD block inconclusive, HP1b binding inh 45µM, BAZ2B block 22µM
COc1ccc(NC(=O)C2(C)Cc3c(-c4cccc(C(N)=O)c4)ccnc3O2)cc1OC (stereo unspecified)	none (no result: G9a inh, HP1b binding inh, Sfp PPTase inh, JMJD2A Tudor, BAZ2B block)
CCSc1ccc2c(c1)N(CCCN1CCN(C)CC1)c1ccccc1S2	G9a inh 14.1µM, HP1b binding inh inconclusive, JMJD2A Tudor 39.8µM, BAZ2B block 35.5µM
Cc1[nH]n(-c2ccccc2)c(=O)c1/C=N\NC(=O)C1COc2ccccc2O1 (stereo unspecified)	JMJD2A Tudor inconclusive, BAZ2B block 71µM
COc1ccc(C2NC(=O)c3ccccc3N2)cc1OC (stereo unspecified)	none
O=C(c1ccc(F)cc1)C1CCN(S(=O)(=O)c2ccccc2)CC1	none (no result: G9a inh)
CCCCn1c(N)c(N(CC(C)C)C(=O)C2CC(=O)N(c3ccccc3C(C)CC)C2)c(=O)[nH]c1=O (stereo unspecified)	G9a inh 79µM (no result: Sfp PPTase inh)
COc1ccc(NC(=O)c2cc3n(n2)C(C(F)(F)F)CC(c2ccc4c(c2)OCO4)N3)cc1OC (stereo unspecified)	G9a inh 28µM, JMJD2A Tudor inconclusive, BAZ2B block inconclusive
CC1(C)N(O)CC(c2cccs2)=[N+]1[O-]	JMJD2A Tudor 28µM, BAZ2B block 50µM
Cc1ccc(C)c(N2CCN(CCCc3ccccc3)CC2)c1	none
CCOc1ccc(-c2nc(SCC(=O)Nc3cc(F)ccc3F)n3[nH]c(=O)cc3n2)cc1	JMJD2A Tudor inconclusive (no result: PLK1 PBD block, Sfp PPTase inh)
COCCCN=C1NN=C(c2cc(C)n(-c3ccccc3F)c2C)CS1	G9a inh 50.1µM, PLK1 PBD block inconclusive, Sfp PPTase inh inconclusive, JMJD2A Tudor inconclusive, BAZ2B block 70.8µM
O=C1C2Cc3c([nH]c4ccccc34)C(c3ccccc3)N2C(=O)C2Cc3c([nH]c4ccccc34)C(c3ccccc3)N12 (stereo unspecified)	none (no result: G9a inh, PLK1 PBD block, HP1b binding inh, JMJD2A Tudor, BAZ2B block)
CCOC(=O)COc1ccc(/C=C2\NC(=S)N(CC)C2=O)cc1	none
COc1ccc(/C=C2\SC(=O)N(CCNC(=O)Cc3coc4cc(C)ccc34)C2=O)cc1OC	G9a inh 10µM
Clc1ccccc1C1=Nn2c(nnc2-c2ccncc2)SC1	G9a inh inconclusive
Cc1[nH]n(-c2ccccc2)c(=O)c1C(=O)c1ccc(Cl)cc1	JMJD2A Tudor 50µM (no result: G9a inh)
COc1ccc(C(=O)COC(=O)CCCC(=O)NC2CCCCC2)cc1	none
C/C=C/C=C\C(=O)Nc1cccc(C2=NOC3(C2)C[C@H](C(N)=O)N(C(=O)CC#N)C3)c1 (stereo partly specified)	PLK1 PBD block inconclusive, Sfp PPTase inh 13µM, JMJD2A Tudor inconclusive
O=C(COc1ccccc1F)NC1CC(=O)N(c2ccc3c(c2)OCCO3)C1 (stereo unspecified)	none (no result: PLK1 PBD block, Sfp PPTase inh)
